# Most compounds without a hit are left out; they make up all but 10% or so of the library.
# ELG1 repair inh: ELG1-dependent DNA repair inhibition; HEK293T ELG1-luciferase reporter, luminescence, 16 h; DNA damage induced by 5-fluorouridine; Potency, µM (doses to about 46.1 µM), without a hit: at the top dose activity change, negative = inhibition, hits mostly inhibitors; hit rate 2.3% among 330,000; note: % is set by controls: 0 for no effect and ±100 for the full control effect; nearly all actives have a fitted effect of over 55% in size
#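 5-Fluorouridine DNA damage + compound/DMSO, 2,000 cells/well, 16 h, 37 °C/5% CO2. ONE-Glo, 30 min RT, luminescence. Readout = decrease in reporter signal.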
# VP16 counter: inhibits Gal4-VP16 luciferase reporter, ROR gamma counter-screen; Drosophila S2 Gal4-VP16 UAS-luciferase, luminescence, 20 h; hit rate 3.5% among 310,000; Potency, µM (series often up to 53.6 µM), for the others: at the top dose activity, negative = inhibition, actives largely listed as inhibitors; AID 2546;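 note: Gal4-VP16 expression switched on by copper sulfate through the metallothionein promoter; % is set by controls: 0 for no effect and ±100 for the full control effect; nearly all actives have a fitted effect of over 50% in size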
# RORg inh: blocks mouse ROR gamma transcriptional activity; hit rate 5.4% among 310,000; P51450; AID 2551; Drosophila S2 Gal4-RORgamma UAS-luciferase reporter, 20 h; Potency, µM (doses to about 53.6 µM), for the others: at the highest dose activity change, negative = inhibition, actives largely listed as inhibitors; note: % is set by controls: 0 for no effect and ±100 for the full control effect; nearly all actives have a fitted effect of over 60% in size
# Target sequence (P51450 whole entry, looked up, the tested form may be a part): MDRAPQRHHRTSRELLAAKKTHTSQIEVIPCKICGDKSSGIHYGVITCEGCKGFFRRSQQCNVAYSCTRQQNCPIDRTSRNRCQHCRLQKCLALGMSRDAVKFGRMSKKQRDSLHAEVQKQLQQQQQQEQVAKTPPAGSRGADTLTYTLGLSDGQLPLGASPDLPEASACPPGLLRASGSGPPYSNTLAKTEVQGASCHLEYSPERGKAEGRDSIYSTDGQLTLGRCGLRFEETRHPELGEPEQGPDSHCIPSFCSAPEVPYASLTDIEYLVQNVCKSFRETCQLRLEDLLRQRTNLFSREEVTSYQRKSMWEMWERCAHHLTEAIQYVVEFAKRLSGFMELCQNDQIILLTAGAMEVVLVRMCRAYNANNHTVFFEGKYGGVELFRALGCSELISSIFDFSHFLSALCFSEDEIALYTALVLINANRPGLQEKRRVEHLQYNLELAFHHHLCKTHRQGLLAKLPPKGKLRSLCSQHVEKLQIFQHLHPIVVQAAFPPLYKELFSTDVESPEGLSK
#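 ROR gamma transcriptional activity was tracked as Gal4-UAS luciferase output in stably transfected Drosophila Schneider cells, with compound added 1 hr before 700 uM copper sulfate induction and a 20 hr ambient-temperature incubation.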
# SW480 rerep: induces DNA re-replication in SW480 colon adenocarcinoma cells | Potency, µM (highest dose often 46.1 µM), for inactives: top-dose re-replication activation, most hits filed as activators | AID 624297 | SW480 DNA re-replication, Hoechst DNA content imaging, 48 h | hit rate 1.8% among 340,000; note: % of control where 0% means no effect; nearly all actives have a fitted effect of over 55% in size
#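 Compounds, transferred as 23 nL by pin tool, were incubated with cells for 48 hr; DNA content per nucleus was then quantified by Hoechst staining and fluorescence plate imaging.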
# MCF10A rereplic: DNA re-replication induction in MCF 10a cells | hit rate 2.9% among 350,000 | AID 624296 | MCF 10A DNA re-replication, Hoechst nuclear intensity, 48 h | Potency, µM (doses to about 46.1 µM), for inactives: at the highest dose activity, positive = re-replication, hits mostly activators; note: % of control where 0% means no effect; nearly all actives have a fitted effect of over 50% in size
# * = called active by the depositor; ? = inconclusive; · = no result shown; ! = not active in a repeat; [ ] = dose if it differs, or a comment. Calls come from the whole dose curve; as a rule, active = well fitted curve in the direction sought with a large enough effect; inconclusive = small, poorly fitted or top-dose-only effect, or another doubt; inactive = no such curve, though single readings can be large; an effect the other way counts as inactive or inconclusive. Potency is the fitted concentration of half-maximal effect.
SMILES,ELG1 repair inh,VP16 counter,RORg inh,SW480 rerep,MCF10A rereplic
CCOC(=O)C(O)(c1ccc(N(C)C(=O)COc2ccccc2)cc1)C(F)(F)F (configuration not stated),·,·,·,0.2%,12.2%
C(CCOCC1CO1)COCC1CO1 (configuration not stated),·,-4.5%,2.8%,·,·
C[C@]12CC[C@H](O)C[C@H]1CCC1C2CC[C@]2(C)[C@@H](c3ccc(=O)oc3)C[C@H]3O[C@]132 (some centres not stated),·,0.9%,9.3%,?,13.3µM*
CCCCN1C(=O)NC(=O)C2(Cc3c(nc4ccccn4c3=O)N3CCc4ccccc4C32)C1=O (configuration not stated),?,-12.8%,-8.8%[10 µM],-2.6%,0.6%
OCc1cccc[n+]1CCc1ccccc1,·,·,·,-118.2%,-1.2%
Cc1ccc2nc(N3CCN(C)CC3)[nH]c2c1,?,-13.1%,-34.3%,1.5%,3.2%
CCCC1COC(Cn2cncn2)(c2ccc(Cl)cc2Cl)O1 (configuration not stated),0.0%,17.8µM*!,?,5.0%,7.2%
COc1ccc(-c2nnc3sc(C4CCCCC4)nn23)cc1OC,18.4µM*,2.0%,-17.9%,-8.5%,-182.8%[0.0737 µM]
OC[C@H]1OC(O)C[C@@H](O)[C@@H]1O (some centres not stated),-3.4%,·,·,8.9%,-7.6%
C=CCC1(C(C)CCC)C(=O)N=C(S)NC1=O (configuration not stated),·,-4.3%,10µM*,-1.4%,-1.4%
O=C(Nc1nnc(-c2ccco2)o1)c1cccc2ccccc12,7.5%,-98.4%,0.0316µM*,1.8%,?
Cc1cc(C=C2C(=O)N(C)C(=O)N(C)C2=O)c(C)n1-c1ccccc1,3.6%,9.1%,-15.9%,3.2%,4.5%
CCCCc1ccc(C(=O)O)nc1,11.8%,8.91µM*,7.08µM*,?,?
O=C1CC2OCC=C3CN4CCC56c7ccccc7N1C5C2C3CC46 (configuration not stated),·,-3.5%,-26.2%,·,·
O/N=C/c1c[nH]c2ccccc12,-10.6%,-4.6%,14.9%,3.1%,-0.4%
CC12CC[C@H]3[C@@H](CCC4(O)C[C@H](O)CCC34/C=N/NC(=O)Cc3ccccc3)C1(O)CCC2C1=CC(=O)OC1 (some centres not stated),-5.7%,2.8%,14.6%,-7.5%,16.5%
O=C(N/N=C/c1c(O)n(-c2ccccc2)c(=S)[nH]c1=O)c1ccccc1,?,3.8%,7.94µM*,-2.6%,0.0%
CN(C)C(=O)O/N=C(\N)COc1ccc(C(C)(C)C)cc1,?,?,?,11.6µM*,?
c1cc2n(c1)-c1c(ccc3c1OCO3)CNC2c1ccc2c(c1)OCO2 (configuration not stated),1.1%,2.9%,?,4.1%,-16.5%
[Cl-].[Cl-].[Hg+2],·,17.8µM*,?,?,?
O=C(N/N=C/c1c(O)n(Cc2ccc(F)cc2)c(=O)[nH]c1=O)c1ccccc1,-21.7%,11.5%,12.6µM*,24.1%,-19.4%
Cc1ncc(CN2CC=C(c3ccccc3)CC2)c(N)n1,·,-8.4%,?,·,·
COc1cc([C@H]2c3cc4c(cc3[C@@H](O)[C@@H]3COC(=O)[C@H]23)OCO4)cc(OC)c1OC,·,-8.8%[17 µM],-23.8%[16.9 µM],·,·
O=C1NC(=O)C(=Cc2cc(Cl)ccc2OCc2ccc(C(=O)O)cc2)C(=O)N1,13.5%,?,?,?,0.92µM*
COC(=O)[C@H]1C[C@H]2CC[C@H](O)C[C@H]2N1CC1CC1,·,2.0%,14.4%,·,·
SMILES,ELG1 repair inh,VP16 counter,RORg inh,SW480 rerep,MCF10A rereplic
CCCCOP(=O)(OCCCC)C(Nc1ccc(C(=O)OCC)cc1)c1ccncc1 (configuration not stated),8.5%,-6.3%,52.3%,13.2%,?
O=C(CCCN1CCC2(CC1)C(=O)N(Cc1cccc(F)c1)CN2c1ccccc1)c1ccc(F)cc1,·,?,-32.7%,·,·
O=c1c2ccccc2nc(/C=C/c2ccccc2O)n1-c1ccccc1O,23.1µM*,14.9%,27.1%,·,·
COc1cccc(C(=O)C2CCCN(Cc3ccccn3)C2)c1 (configuration not stated),-3.9%,?,3.55µM*,0.6%,-2.4%
O=c1[nH]c(=S)n(CCC2=CCCCC2)c(O)c1C=NCc1cccnc1,2.4%,-6.6%,-23.8%,·,·
Cc1ccc2c(c1)[C@@H]1CN(C)CC[C@H]1N2,·,-1.1%,-1.3%,-4.7%,1.5%
O=[N+]([O-])c1ccc(O)c([N+](=O)[O-])c1,·,22.4µM*,?,-86.5%,0.7%
CCCCC/C=C\C/C=C\C/C=C\C/C=C\CCCC(=O)NCCc1ccc(O)c(O)c1,·,-27.9%,11.2µM*!,·,·
Cc1ccc(N2C(=O)NC(=O)/C(=C\C=C\c3ccco3)C2=O)cc1,?,5.62µM*,?,?,7.31µM*
CNc1cc(Cl)c2nonc2c1[N+](=O)[O-],?,3.55µM*,1µM*,-137.4%,?
O=S(=O)(Nc1c(O)ccc2ccccc12)c1ccc(F)cc1,·,·,·,-55.2%,?
CC12CC[C@H]3[C@@H](CCC4(O)C[C@H](O)CCC34/C=N/NC(=O)c3ccccc3[N+](=O)[O-])C1(O)CCC2C1=CC(=O)OC1 (some centres not stated),-27.0%,-0.5%,21.6%,7.5%,16.4µM*
NC(=Nc1ccccc1)NN=Cc1c[nH]c2ccccc12,·,·,·,6.51µM*,88.4%
CCn1ccnc1CN1CCCC(C(=O)c2cc(F)ccc2OC)C1 (configuration not stated),5.4%,15.8µM*,2µM*,-9.9%,-3.4%
O=C(O)CSCC(=O)N(Cc1ccccc1)c1nc(-c2ccccc2)c(-c2ccccc2)s1,-2.5%,-5.7%,10.2%,11.7%,?
CN1C(=O)/C(=C/C=C/c2ccco2)C(=O)NC1=S,-8.0%,-1.7%,-11.2%,?,8.8%
COc1ccc(NP(=O)(Oc2ccccc2OC)Oc2ccccc2OC)cc1,20.6µM*,6.4%,39.8%,?,?
c1ccc(N=Nc2ccccc2)cc1,·,2.7%,30.7%,·,·
COc1ccc2c(c1)c(CCN1CCOCC1)c(C)n2C(=O)c1cccc(Cl)c1Cl,·,-11.1%,-4.4%,·,·
COc1cc(/C=C/c2nc3ccccc3c(=O)n2-c2ccc(O)cc2)ccc1O,16.4µM*,-1.8%,-31.0%,?,20.6µM*
Cc1noc(C)c1C(=O)N1CCC[C@@]2(CCN(CC(C)C)C2)C1,·,-5.7%,1.1%,·,·
CC(C)(C)c1ccc(O)c(N=Cc2c(O)ccc3ccccc23)c1,-17.0%,11.2µM*,12.6µM*,?,?

# Source: PubChem BioAssay (National Center for Advancing Translational Sciences (NCATS))
